Measured values as given in PubChem BioAssay (Tox21).
“And” between values parts separate entries of the source, which are not always exact repeats. Equal values may be shown once. The source made the active and inactive calls. Unless noted, the call rests on the fitted dose curve; in most records, active means well fitted curve in the direction sought with a large enough effect in the repeat runs; inconclusive means weak or mixed curves; inactive means no such curve, though single readings can be large; an effect the other way counts as inactive or inconclusive.

How the values were obtained:
[1] = qHTS assay to identify small molecule antagonists of the glucocorticoid receptor (GR) signaling pathway - cell viability counter screen (AID 720693); further: nearly all actives have a fitted effect of over 55% in size; further: potency means the concentration at half of the fitted maximal effect
[2] = qHTS assay for identifying genotoxic compounds that show differential cytotoxicity against isogenic chicken DT40 cell lines with known DNA damage response pathways - wild type cell line (AID 743012); further: nearly all actives have a fitted effect of over 60% in size; further: potency means the concentration at half of the fitted maximal effect
Summary of the method: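 300 wt DT40 cells/well; cpd (DMSO) pintool-transferred after ~0.5 h at 37 C/5% CO2; 40 h incubation; CellTiter-Glo added, 30 min RT; luminescence read.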

[3] = qHTS assay for identifying genotoxic compounds that show differential cytotoxicity against isogenic chicken DT40 cell lines with known DNA damage response pathways - Rev3 mutant cell line (AID 743014); further: nearly all actives have a fitted effect of over 55% in size; further: potency means the concentration at half of the fitted maximal effect
[4] = qHTS assay for identifying genotoxic compounds that show differential cytotoxicity against isogenic chicken DT40 cell lines with known DNA damage response pathways - Rad54/Ku70 mutant cell line (AID 743015); further: nearly all actives have a fitted effect of over 60% in size; further: potency means the concentration at half of the fitted maximal effect
[5] = qHTS assay to identify small molecule antagonists of the androgen receptor (AR) signaling pathway - cell viability counter screen (AID 743033; further: nearly all actives have a fitted effect of over 45% in size; further: potency means the concentration at half of the fitted maximal effect)
[6] = target: Androgen receptor (Homo sapiens) (UniProt P10275); test: qHTS assay to identify small molecule antagonists of the androgen receptor (AR) signaling pathway (AID 743035; active means well fitted inhibition curve with a large enough effect in the signal ratio in the repeat runs, not every such curve was filed as active; inconclusive means weak or mixed curves, or effect the other way; inactive means no such curve, though single readings can be large or run the other way; the % refers to the signal ratio; further: potency means the concentration at half of the fitted maximal effect)
Summary of the method: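 In this cell-based reporter screen, compounds were tested in concentration series against R1881-activated HEK293 cells expressing beta-lactamase under UAS control; after 16 h at 37C, FRET substrate was added and fluorescence read 2 h later.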

[7] = target: Androgen receptor (Homo sapiens) (UniProt P10275); test: qHTS assay to identify small molecule agonists of the androgen receptor (AR) signaling pathway using the MDA cell line (AID 743040; further: nearly all actives have a fitted effect of over 20% in size)
Summary of the method: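 Stable MMTV-luciferase reporter in MDA-kb2 cells; note the promoter carries GR as well as AR response elements. 16 h compound treatment, 37C, 0% CO2; ONE-Glo luminescence endpoint.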

[8] = qHTS assay to identify small molecule antagonists of the androgen receptor (AR) signaling pathway using the MDA cell line - cell viability counter screen (AID 743041; further: nearly all actives have a fitted effect of over 45% in size; further: potency means the concentration at half of the fitted maximal effect)
Summary of the method: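 Using the breast carcinoma line MDA-kb2 AR-luc, test chemicals were co-incubated with R1881 for 16 h; CellTiter-Fluor reagent, added at 15.5 h, provided a fluorescence measure of live cells.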

[9] = target: Androgen receptor (Homo sapiens) (UniProt P10275); test: qHTS assay to identify small molecule antagonists of the androgen receptor (AR) signaling pathway using the MDA cell line (AID 743042; further: nearly all actives have a fitted effect of over 55% in size; further: potency means the concentration at half of the fitted maximal effect)
Summary of the method: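 Antagonist mode: compounds plus R1881 agonist added to MDA-kb2 AR-luc cells, incubated 16 h at 37C. Luciferase reporter luminescence quantified, with multiplexed CellTiter-Fluor readout for cell viability.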

[10] = qHTS assay to identify small molecule antagonists of the thyroid receptor (TR) signaling pathway - cell viability counter screen (AID 743064); further: nearly all actives have a fitted effect of over 50% in size; further: potency means the concentration at half of the fitted maximal effect
Summary of the method: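 GH3.TRE-Luc rat pituitary cells dosed after 4 hr plating, co-stimulated with T3 at 1 nM final, incubated 23.5 h at 37 C. Viability measured in the same wells by CellTiter-Fluor fluorescence after 30 min further at 37 C.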

[11] = qHTS assay to identify small molecule antagonists of the thyroid receptor (TR) signaling pathway (AID 743065); further: nearly all actives have a fitted effect of over 55% in size; further: potency means the concentration at half of the fitted maximal effect
Summary of the method: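 Antagonism measured as loss of luciferase signal in GH3 cells stably carrying a TRE-luciferase reporter, co-treated with compound and T3 (1 nM final) for 23.5 h at 37 C. Viability was read in the same well by CellTiter-Fluor.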

[12] = system: thyroid hormone receptor (rat, GH3 cells); test: qHTS assay to identify small molecule agonists of the thyroid receptor (TR) signaling pathway (AID 743066; calls by dose curve)
[13] = target: Estrogen receptor (Homo sapiens) (UniProt P03372); test: qHTS assay to identify small molecule antagonists of the estrogen receptor alpha (ER-alpha) signaling pathway (AID 743069; active means well fitted curve in the direction sought with a large enough effect in the signal ratio in the repeat runs, not every such curve was filed as active; inconclusive means weak or mixed curves, or effect the other way; inactive means no such curve, though single readings can be large or run the other way; the % refers to the signal ratio; further: potency means the concentration at half of the fitted maximal effect)
Summary of the method: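 Fluorescence intensity from a beta-lactamase FRET substrate served as the read-out. Cells: HEK293 with stably integrated ER-alpha-UAS-bla reporter. Agonist 17beta-estradiol was co-added with compounds; incubation 18 hr at 37C, substrate 2 hr at room temperature.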

[14] = qHTS assay to identify small molecule antagonists of the estrogen receptor alpha (ER-alpha) signaling pathway - cell viability counter screen (AID 743074; calls by dose curve; further: nearly all actives have a fitted effect of over 45% in size; further: potency means the concentration at half of the fitted maximal effect)
[15] = qHTS assay to identify small molecule antagonists of the estrogen receptor alpha (ER-alpha) signaling pathway using the BG1 cell line - cell viability counter screen (AID 743081);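 further: compound given together with 17beta-estradiol as the ER stimulus; nearly all actives have a fitted effect of over 45% in size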; further: potency means the concentration at half of the fitted maximal effect
Aromatase (Homo sapiens) = Aromatase (Homo sapiens) (UniProt P11511); test: qHTS assay to identify aromatase inhibitors (AID 743083); further: nearly all actives have a fitted effect of over 55% in size; further: potency means the concentration at half of the fitted maximal effect
[16] = qHTS assay to identify aromatase inhibitors - cell viability counter screen (AID 743084); further: potency means the concentration at half of the fitted maximal effect
[17] = target: Estrogen receptor (Homo sapiens) (UniProt P03372); test: qHTS assay to identify small molecule agonists of the estrogen receptor alpha (ER-alpha) signaling pathway (AID 743075; calls by dose curve; further: potency means the concentration at half of the fitted maximal effect); conditions: HEK293 ER-alpha-UAS-bla, beta-lactamase FRET ratio, 18 h; activation: at 70.1 µM (top of the series)
[18] = qHTS assay to identify small molecule antagonists of the estrogen receptor alpha (ER-alpha) signaling pathway using the BG1 cell line (AID 743080; calls by dose curve;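 further: BG1 cells stimulated with 17beta-estradiol alongside compound; nearly all actives have a fitted effect of over 25% in size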; further: potency means the concentration at half of the fitted maximal effect)
Summary of the method: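 Readout is ONE-Glo luminescence, taken 30 min at room temperature after reagent addition, preceded by a CellTiter-Fluor viability read; BG1-Luc-4E2 cells had received compound and 17beta-estradiol for 21.5 h at 37 C.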

[19] = target: Estrogen receptor (Homo sapiens) (UniProt P03372); test: qHTS assay to identify small molecule agonists of the estrogen receptor alpha (ER-alpha) signaling pathway using the BG1 cell line (AID 743079); conditions: BG1Luc4E2 cells, ERE-luciferase agonist, 22 h; further: nearly all actives have a fitted effect of over 20% in size; further: potency means the concentration at half of the fitted maximal effect
On the % scale 0 is the no-effect control and ±100 the full control effect.

Estrogen receptor (Homo sapiens), sequence (P03372 whole entry, looked up): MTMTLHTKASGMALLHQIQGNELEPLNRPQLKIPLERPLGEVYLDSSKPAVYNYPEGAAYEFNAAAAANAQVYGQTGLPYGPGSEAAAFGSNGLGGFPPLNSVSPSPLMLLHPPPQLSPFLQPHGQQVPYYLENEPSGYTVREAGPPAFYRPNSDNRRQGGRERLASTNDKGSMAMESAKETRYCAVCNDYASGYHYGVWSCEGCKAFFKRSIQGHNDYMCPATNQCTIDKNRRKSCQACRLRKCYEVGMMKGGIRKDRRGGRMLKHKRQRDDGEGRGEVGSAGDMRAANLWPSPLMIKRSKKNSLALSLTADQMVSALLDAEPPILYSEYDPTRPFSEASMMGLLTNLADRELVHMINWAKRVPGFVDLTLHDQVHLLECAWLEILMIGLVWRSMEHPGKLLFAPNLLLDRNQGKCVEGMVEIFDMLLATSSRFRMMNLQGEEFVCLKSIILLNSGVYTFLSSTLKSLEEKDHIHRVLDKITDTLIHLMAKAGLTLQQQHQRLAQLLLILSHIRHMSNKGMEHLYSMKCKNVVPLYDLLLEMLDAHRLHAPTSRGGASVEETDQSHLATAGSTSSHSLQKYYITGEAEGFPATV
Androgen receptor (Homo sapiens), sequence (P10275 whole entry, looked up): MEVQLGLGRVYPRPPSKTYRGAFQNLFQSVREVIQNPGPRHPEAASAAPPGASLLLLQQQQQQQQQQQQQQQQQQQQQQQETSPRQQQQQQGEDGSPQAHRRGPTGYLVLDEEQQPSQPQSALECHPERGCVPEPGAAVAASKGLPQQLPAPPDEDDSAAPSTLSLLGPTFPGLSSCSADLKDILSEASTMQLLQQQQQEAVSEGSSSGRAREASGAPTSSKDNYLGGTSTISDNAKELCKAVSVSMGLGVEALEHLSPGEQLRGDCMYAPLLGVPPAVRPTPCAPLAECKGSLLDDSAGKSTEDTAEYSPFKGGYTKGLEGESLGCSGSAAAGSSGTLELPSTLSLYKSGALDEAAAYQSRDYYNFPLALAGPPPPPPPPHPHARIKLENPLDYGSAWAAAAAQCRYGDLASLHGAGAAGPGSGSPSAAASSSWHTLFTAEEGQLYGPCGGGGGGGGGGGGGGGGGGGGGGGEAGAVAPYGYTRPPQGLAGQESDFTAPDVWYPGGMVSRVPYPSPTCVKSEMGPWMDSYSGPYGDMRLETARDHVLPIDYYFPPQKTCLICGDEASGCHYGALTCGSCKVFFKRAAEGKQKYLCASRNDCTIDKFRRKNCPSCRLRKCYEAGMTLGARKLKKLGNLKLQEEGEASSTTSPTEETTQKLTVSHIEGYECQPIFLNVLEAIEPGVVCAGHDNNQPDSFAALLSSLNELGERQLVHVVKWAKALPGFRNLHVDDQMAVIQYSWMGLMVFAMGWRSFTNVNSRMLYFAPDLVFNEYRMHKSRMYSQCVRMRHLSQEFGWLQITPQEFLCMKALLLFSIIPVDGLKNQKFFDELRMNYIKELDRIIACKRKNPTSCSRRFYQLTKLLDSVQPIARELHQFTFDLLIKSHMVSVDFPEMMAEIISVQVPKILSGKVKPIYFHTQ
Aromatase (Homo sapiens), sequence (P11511 whole entry, looked up): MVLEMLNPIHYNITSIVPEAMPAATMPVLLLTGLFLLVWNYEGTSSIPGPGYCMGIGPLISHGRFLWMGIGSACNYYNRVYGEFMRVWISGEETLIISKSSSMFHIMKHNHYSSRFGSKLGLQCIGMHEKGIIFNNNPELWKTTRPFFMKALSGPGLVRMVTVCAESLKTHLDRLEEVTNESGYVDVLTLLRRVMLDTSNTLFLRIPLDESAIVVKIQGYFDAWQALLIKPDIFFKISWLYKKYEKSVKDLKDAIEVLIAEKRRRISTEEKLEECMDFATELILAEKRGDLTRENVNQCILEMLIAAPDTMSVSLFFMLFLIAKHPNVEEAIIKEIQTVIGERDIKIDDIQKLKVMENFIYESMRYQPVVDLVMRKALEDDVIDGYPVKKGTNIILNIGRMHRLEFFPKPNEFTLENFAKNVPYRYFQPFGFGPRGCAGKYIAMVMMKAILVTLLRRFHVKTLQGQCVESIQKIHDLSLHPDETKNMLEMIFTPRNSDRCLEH

CCC(C)Nc1ccc(NC(C)CC)cc1 (configuration not stated)
active: Potency [1] 44.5 µM | Potency [2] 12.4 µM | Potency [3] 5.55 µM | Potency [4] 6.99 µM | Potency [5] 12.5 µM | Potency [6] 8.88 µM | Potency [8] 19.7 µM | Potency [9] 8.8 µM | Potency [10] 14 µM | Potency [11] 14 µM | Potency [13] 22.3 µM [inconclusive] | Potency [14] 25 µM | Potency [15] 24.8 µM | Potency (Aromatase (Homo sapiens)) 3.93 µM | Potency [16] 8.8 µM
inactive: Potency [7] | Potency [12]

CS(=O)(=O)CCNCc1ccc(-c2ccc3ncnc(Nc4ccc(OCc5cccc(F)c5)c(Cl)c4)c3c2)o1
inactive: Potency [1] | Potency [2] | Potency [3] | Potency [4] | Potency [5] | Potency [6] | Potency [7] | Potency [8] | Potency [9] | Potency [10] | Potency [11] | Potency [12] | Potency [13] | Potency [17] | Potency [18] | Potency [15] | Potency (Aromatase (Homo sapiens)) | Potency [16]

CCCCCCCC/C=C/CCCCCCCC1=NCCN1CCO
active: Potency [1] 49 µM | Potency [2] 12.2 µM | Potency [3] 13.7 µM | Potency [4] 13.7 µM | Potency [6] 49 µM | Potency [10] 21.7 µM | Potency [11] 21.7 µM | Potency (Aromatase (Homo sapiens)) 48.6 µM | Potency [16] 48.6 µM
inactive: Potency [7] | Potency [8] | Potency [9] | Potency [12]

N=C1N=C(N)c2ccccc21
inactive: Potency [1] | Potency [8] | Potency [12] | Potency [14] | Potency [17] | activation ([19]; at 70.3 µM (top of the series)) 3.41% | Potency [15]
active: Potency [2] 17.2 µM | Potency [3] 17.2 µM | Potency [4] 17.2 µM | Potency [10] 21.7 µM | Potency [11] 15.4 µM | Potency (Aromatase (Homo sapiens)) 38.6 µM | Potency [16] 61.1 µM

Oc1cccc2cc3cccc(O)c3c(O)c12
inactive: Potency [1] | Potency [2] | Potency [3] | Potency [4] | Potency [5] | Potency [8] | Potency [10] | Potency [11] | Potency [12] | Potency [14] | Potency (Aromatase (Homo sapiens)) | Potency [16]

Cc1[nH]nc2c1N=C(c1ccccc1Cl)c1cc([N+](=O)[O-])ccc1N2
inactive: Potency [12]
active: Potency [1] 19.5 µM | Potency [2] 0.386 µM | Potency [3] 0.386 µM | Potency [4] 0.486 µM | Potency [5] 43.6 µM | Potency [10] 27.3 µM | Potency [11] 19.3 µM | Potency [14] 6.92 µM | Potency [15] 54.5 µM

O=CC=C(c1ccccc1)c1ccccc1
inactive: Potency [1] | Potency [12] | Potency [17] | activation ([19]; at 95 µM (top of the series)) -5.89% | Potency [15]
active: Potency [2] 38.9 µM | Potency [3] 27.5 µM | Potency [4] 17.4 µM | Potency [5] 22.1 µM | Potency [10] 34.7 µM | Potency [11] 13.8 µM | Potency [13] 27.8 µM [inconclusive] | Potency [18] 69.1 µM

COc1cc(/C=C/C(=O)O[C@H]2CC[C@]34C[C@]35CC[C@]3(C)[C@@H]([C@H](C)CCC=C(C)C)CC[C@@]3(C)[C@@H]5CC[C@H]4C2(C)C)ccc1O
inactive: Potency [1] | Potency [2] | Potency [3] | Potency [4] | Potency [5] | Potency [8] | Potency [10] | Potency [11] | Potency [12] | Potency [15] | Potency (Aromatase (Homo sapiens)) | Potency [16]

COC(=O)C1=C(C)NC(C)=C(C(=O)OCC(C)C)C1c1ccccc1[N+](=O)[O-] (configuration not stated)
inactive: Potency [1] | Potency [12] | Potency [14] | Potency [17] | Potency [15]
active: Potency [2] 5.31 µM and 3.86 µM | Potency [3] 10.6 µM and 4.33 µM | Potency [4] 8.41 µM and 5.45 µM | Potency [5] 43.6 µM | Potency [10] 33.5 µM and 68.6 µM | Potency [11] 29.8 µM and 54.5 µM | Potency [13] 54.9 µM [inconclusive] | Potency (Aromatase (Homo sapiens)) 33.5 µM and 61.1 µM | Potency [16] 33.5 µM and 61.1 µM

Cc1ccc2oc(CN(Cc3ccccc3)C(=O)Nc3c(F)cc(F)cc3F)c(-c3ccc(Cl)cc3)c2c1
inactive: Potency [1] | Potency [8] | Potency [10] | Potency [12] | Potency [13] | Potency [14] | Potency [17] | activation ([19]; at 70.3 µM (top of the series)) -12.5% | Potency [18] | Potency [15] | Potency [16]
active: Potency [2] 18.7 µM | Potency [3] 13.3 µM | Potency [4] 14.9 µM

CCCCCCCCCCCCc1ccc(O)cc1
active: Potency [1] 21.9 µM | Potency [2] 10.9 µM | Potency [3] 7.7 µM | Potency [4] 12.2 µM | Potency [5] 34.7 µM | Potency [8] 54.5 µM | Potency [10] 13.7 µM | Potency [11] 13.7 µM | Potency [14] 49 µM | Potency [17] 3.09 µM [inconclusive] | Potency [19] 0.969 µM | Potency (Aromatase (Homo sapiens)) 48.6 µM | Potency [16] 61.1 µM

CCc1cc(SCc2sc(-c3ccc(C(F)(F)F)cc3)nc2CN2CCN(c3ccc(OC)cc3)CC2)ccc1OCC(=O)O
active: Potency [1] 49 µM | Potency [2] 43.3 µM | Potency [3] 61.1 µM | Potency [4] 30.6 µM | Potency [5] 5.49 µM | Potency [10] 24.3 µM | Potency [11] 12.2 µM | Potency (Aromatase (Homo sapiens)) 54.5 µM
inactive: Potency [8] | Potency [15]

NC(=O)CC[C@@H]1NC(=O)[C@H](Cc2ccccc2)NC(=O)[C@H](Cc2ccc(O)cc2)NC(=O)CCSSC[C@@H](C(=O)N2CCC[C@H]2C(=O)N[C@@H](CCCN=C(N)N)C(=O)NCC(N)=O)NC(=O)[C@H](CC(N)=O)NC1=O
inactive: Potency [1] | Potency [2] | Potency [3] | Potency [4] | Potency [5] | Potency [8] | Potency [14] | Potency [15] | Potency (Aromatase (Homo sapiens)) | Potency [16]

OC1(c2ccc(Cl)c(C(F)(F)F)c2)CCN(CCCC(c2ccc(F)cc2)c2ccc(F)cc2)CC1
inactive: Potency [8] | Potency [15]
active: Potency [1] 15.1 µM | Potency [2] 4.22 µM | Potency [3] 7.5 µM | Potency [4] 5.96 µM | Potency [5] 19 µM | Potency [10] 5.96 µM | Potency [11] 5.96 µM | Potency [14] 26.8 µM | Potency (Aromatase (Homo sapiens)) 7.5 µM | Potency [16] 7.5 µM
